Measurements as given in PubChem BioAssay.
The source made the active and inactive calls. Unless noted, the rule behind the calls is not given here.

Tests used:
[1] = anti-His antibody binders, primary screen, artefact control for SMM control protein annotation, biochemical, small-molecule microarray, 635 nm fluorescence (AID 1128); conditions: anti-His Alexa647 antibody binding, higher = more signal;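 note: score merges feature fluorescence with signal-to-noise for each printed compound spot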
[2] = test system: Human papillomavirus type 1a E7 protein (residues 1-88); test: HPV1a E7 small-molecule binders, primary screen, biochemical, small-molecule microarray, residues 1-88, 635 nm (AID 1129); conditions: small-molecule microarray binding, fluorescence 635 nm; higher = more signal
[3] = target: Focal adhesion kinase 1 (Homo sapiens) (UniProt Q05397); test: small-molecule microarray binders of FAK, primary screen, biochemical, 635/667 nm fluorescence, BSA, DTT (AID 1130); conditions: PTK2 binding, 635 nm fluorescence, higher = more signal;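 note: composite of spot emission at 667 nm and signal to noise over triplicate slides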
[4] = test system: Fibrinogen (Alexa647-labelled); test: fibrinogen binders on compound microarrays, profiling panel, artefact control for SMM control-protein annotation, biochemical, small-molecule microarray, 635/667 nm fluorescence (AID 1131); conditions: fibrinogen-A647 binding fluorescence, higher = more signal;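 note: z-score merges 667 nm fluorescence with per-spot signal-to-noise over triplicate slides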
[5] = target: Follistatin (Homo sapiens) (UniProt P19883); test: follistatin binders on small-molecule microarrays, primary screen, biochemical, small-molecule microarray, 635/667 nm fluorescence (AID 1132); conditions: FST binding, 635 nm fluorescence, higher = more signal
[6] = target: Fibroblast growth factor 2 (Homo sapiens) (UniProt P09038); test: FGF2 binders on small-molecule microarrays, primary screen, biochemical, small-molecule microarray, 635/667 nm fluorescence (AID 1133); conditions: small-molecule microarray binding, FGF2, fluorescence 635/667; higher = more signal
[7] = mitochondrial membrane potential change in A549 cells, profiling panel, cell-based, JC-1 fluorescence, basal, 24 h, 100 nL (AID 1138); conditions: higher = more signal;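 note: A549 lung adenocarcinoma cells under basal conditions with no added stimulus; test concentration not given here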
Lefty1 = Lefty1 binders on small-molecule microarrays, primary screen, biochemical, small-molecule microarray, 635/667 nm fluorescence (AID 1139); conditions: small-molecule microarray binding, fluorescence 635/667; higher = more signal
[8] = test system: wheat germ agglutinin (Triticum aestivum), Alexa647-labelled; test: wheat germ agglutinin binders on compound microarrays, profiling panel, artefact control for SMM control-protein annotation, biochemical, small-molecule microarray, 635/667 nm fluorescence (AID 1140); conditions: WGA-A647 binding, 635 nm fluorescence, higher = more signal;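 note: score merges 667 nm feature emission with signal to noise over triplicate slides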
[9] = target: Luciferin 4-monooxygenase (Photinus pyralis) (UniProt P08659); test: firefly luciferase enzyme inhibitors, primary screen, biochemical, luminescence, purified enzyme, 2006 set (AID 1141); conditions: SteadyGlo luminescence, 30 min, higher = more signal, called active from +8 up or from −8 down;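 note: cell-free assay with purified firefly luciferase at 100 ng per well in PBS; test concentration not given here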
[10] = test system: Wnt5a (protein binding on small-molecule microarray); test: Wnt5a binders on small-molecule microarray, primary screen, biophysical, 635/667 nm fluorescence (AID 1142); conditions: 635 nm fluorescence, higher = more signal;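 note: fluorescence read at 667 nm with signal to noise per printed feature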
[11] = cell viability in Huh7 cells, primary screen, cytotoxicity control for HCV replication inhibitor project, CellTiter-Glo luminescence, basal, 48 h (AID 1143); conditions: Huh7 HCV replicon, higher = more signal, called active from +8 up or from −8 down;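 note: Huh7 hepatoma cells carrying a hepatitis C replication reporter with no stimulus; test concentration not given here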
[12] = P. aeruginosa biofilm formation inhibitors, primary screen, PAO1 strain, BacTiter-Glo luminescence, LB-PBS (AID 1144); conditions: 12 h, higher = more signal
[13] = CREB reporter modulators without forskolin, primary screen, cell-based, PC12, CRE-LacZ reporter, unstimulated (AID 1145); conditions: no forskolin, luminescence, 4.5 h, higher = more signal, called active from +8 up or from −8 down
[14] = CREB reporter modulators under forskolin, primary screen, cell-based, PC12, CRE-LacZ reporter, forskolin-stimulated (AID 1146); conditions: luminescence, 4.5 h, higher = more signal, called active from +8 up or from −8 down;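 note: PC12 cells with 6xCRE LacZ reporter stimulated by forskolin 10 µM; beta-galactosidase reporter signal reflecting CREB driven transcription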
[15] = target: Streptavidin (Streptomyces avidinii) (UniProt P22629); test: streptavidin binders on small-molecule microarray, primary screen, artefact control for SMM compound annotation, biophysical, 635/667 nm fluorescence (AID 1147); conditions: streptavidin binding, higher = more signal;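 note: signal reflects streptavidin binding to arrayed compounds as a control protein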
[16] = small-molecule binders of probe aInhba, primary screen, biochemical, small-molecule microarray, 635/667 nm fluorescence (AID 1148); conditions: higher = more signal;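 note: score merges 667nm spot fluorescence with signal-to-noise for antibody binding to printed compounds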
Torsin-1A (Homo sapiens) [17] = target: Torsin-1A (Homo sapiens) (UniProt O14656); test: torsin A binders from cell lysate, primary screen, small-molecule microarray, wild-type, 635/667 nm (AID 1149); conditions: COS7 hTOR1A-WT lysate, 635 nm fluorescence, higher = more signal
Torsin-1A (Homo sapiens) [18] = target: Torsin-1A (Homo sapiens) (UniProt O14656); test: small-molecule binders of mutant TOR1A in lysate, primary screen, cell lysate, small-molecule microarray, COS7 lysate, 635/667 nm fluorescence (AID 1150); conditions: COS7 hTOR1A mutant lysate, 635 nm fluorescence, higher = more signal;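 note: score pools 667 nm emission and signal to noise measuring lysate protein binding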
[19] = test system: Sonic hedgehog protein (Shh); test: small-molecule binders of Shh protein, primary screen, biochemical, small-molecule microarray, 635/667 nm fluorescence (AID 1151); conditions: small-molecule microarray binding, 635 nm fluorescence; higher = more signal;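 note: Shh protein binding to compounds spotted on small-molecule microarray slides; score combines spot fluorescence intensity with signal-to-noise across triplicate slides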

Follistatin (Homo sapiens), sequence (P19883 whole entry, looked up): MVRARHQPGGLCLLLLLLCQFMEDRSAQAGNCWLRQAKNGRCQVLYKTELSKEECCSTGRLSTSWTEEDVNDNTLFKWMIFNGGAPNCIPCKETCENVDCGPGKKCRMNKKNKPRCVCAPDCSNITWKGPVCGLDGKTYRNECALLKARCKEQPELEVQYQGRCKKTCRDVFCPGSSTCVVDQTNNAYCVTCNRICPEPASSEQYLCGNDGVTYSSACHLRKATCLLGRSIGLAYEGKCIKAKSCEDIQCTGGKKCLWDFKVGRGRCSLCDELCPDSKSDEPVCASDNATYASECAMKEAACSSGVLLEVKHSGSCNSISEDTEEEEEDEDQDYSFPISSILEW
Streptavidin (Streptomyces avidinii), sequence (P22629 whole entry, looked up): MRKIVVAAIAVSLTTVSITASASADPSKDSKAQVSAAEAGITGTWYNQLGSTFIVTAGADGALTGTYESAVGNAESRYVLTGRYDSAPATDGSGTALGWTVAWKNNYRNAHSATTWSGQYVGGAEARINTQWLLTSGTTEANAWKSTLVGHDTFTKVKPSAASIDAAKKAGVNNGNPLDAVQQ
Luciferin 4-monooxygenase (Photinus pyralis), sequence (P08659 whole entry, looked up): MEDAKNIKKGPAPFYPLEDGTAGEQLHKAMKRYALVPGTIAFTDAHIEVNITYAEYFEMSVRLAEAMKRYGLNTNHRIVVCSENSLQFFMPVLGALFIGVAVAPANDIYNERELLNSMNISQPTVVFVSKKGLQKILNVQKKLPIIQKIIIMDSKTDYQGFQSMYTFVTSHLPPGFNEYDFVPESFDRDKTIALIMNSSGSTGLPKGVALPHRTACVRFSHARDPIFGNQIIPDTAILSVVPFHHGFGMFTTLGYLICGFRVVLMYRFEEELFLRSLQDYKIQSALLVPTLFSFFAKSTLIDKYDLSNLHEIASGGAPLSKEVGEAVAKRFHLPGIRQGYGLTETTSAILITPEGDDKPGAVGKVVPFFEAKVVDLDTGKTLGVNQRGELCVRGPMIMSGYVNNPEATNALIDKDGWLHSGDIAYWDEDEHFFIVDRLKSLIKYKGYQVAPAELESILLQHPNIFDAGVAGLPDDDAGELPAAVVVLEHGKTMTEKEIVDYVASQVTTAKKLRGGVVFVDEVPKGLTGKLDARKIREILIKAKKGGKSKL
Torsin-1A (Homo sapiens), sequence (O14656 whole entry, looked up): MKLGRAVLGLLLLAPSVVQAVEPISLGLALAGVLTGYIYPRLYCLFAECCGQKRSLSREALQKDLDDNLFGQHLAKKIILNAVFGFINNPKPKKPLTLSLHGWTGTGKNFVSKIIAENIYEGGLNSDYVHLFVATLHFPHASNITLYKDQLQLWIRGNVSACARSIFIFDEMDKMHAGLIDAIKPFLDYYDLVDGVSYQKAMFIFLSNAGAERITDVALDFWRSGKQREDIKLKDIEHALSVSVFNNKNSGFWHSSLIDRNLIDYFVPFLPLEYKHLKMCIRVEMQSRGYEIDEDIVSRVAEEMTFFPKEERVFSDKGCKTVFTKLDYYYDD
Fibroblast growth factor 2 (Homo sapiens), sequence (P09038 whole entry, looked up): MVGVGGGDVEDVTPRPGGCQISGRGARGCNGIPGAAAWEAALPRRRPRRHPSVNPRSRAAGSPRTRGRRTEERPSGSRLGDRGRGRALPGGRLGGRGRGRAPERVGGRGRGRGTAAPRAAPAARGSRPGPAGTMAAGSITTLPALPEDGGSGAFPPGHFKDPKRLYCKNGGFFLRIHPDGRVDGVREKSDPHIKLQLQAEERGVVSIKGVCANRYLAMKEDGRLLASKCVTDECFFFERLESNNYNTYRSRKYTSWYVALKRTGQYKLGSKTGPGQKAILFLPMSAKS
Focal adhesion kinase 1 (Homo sapiens), sequence (Q05397 whole entry, looked up): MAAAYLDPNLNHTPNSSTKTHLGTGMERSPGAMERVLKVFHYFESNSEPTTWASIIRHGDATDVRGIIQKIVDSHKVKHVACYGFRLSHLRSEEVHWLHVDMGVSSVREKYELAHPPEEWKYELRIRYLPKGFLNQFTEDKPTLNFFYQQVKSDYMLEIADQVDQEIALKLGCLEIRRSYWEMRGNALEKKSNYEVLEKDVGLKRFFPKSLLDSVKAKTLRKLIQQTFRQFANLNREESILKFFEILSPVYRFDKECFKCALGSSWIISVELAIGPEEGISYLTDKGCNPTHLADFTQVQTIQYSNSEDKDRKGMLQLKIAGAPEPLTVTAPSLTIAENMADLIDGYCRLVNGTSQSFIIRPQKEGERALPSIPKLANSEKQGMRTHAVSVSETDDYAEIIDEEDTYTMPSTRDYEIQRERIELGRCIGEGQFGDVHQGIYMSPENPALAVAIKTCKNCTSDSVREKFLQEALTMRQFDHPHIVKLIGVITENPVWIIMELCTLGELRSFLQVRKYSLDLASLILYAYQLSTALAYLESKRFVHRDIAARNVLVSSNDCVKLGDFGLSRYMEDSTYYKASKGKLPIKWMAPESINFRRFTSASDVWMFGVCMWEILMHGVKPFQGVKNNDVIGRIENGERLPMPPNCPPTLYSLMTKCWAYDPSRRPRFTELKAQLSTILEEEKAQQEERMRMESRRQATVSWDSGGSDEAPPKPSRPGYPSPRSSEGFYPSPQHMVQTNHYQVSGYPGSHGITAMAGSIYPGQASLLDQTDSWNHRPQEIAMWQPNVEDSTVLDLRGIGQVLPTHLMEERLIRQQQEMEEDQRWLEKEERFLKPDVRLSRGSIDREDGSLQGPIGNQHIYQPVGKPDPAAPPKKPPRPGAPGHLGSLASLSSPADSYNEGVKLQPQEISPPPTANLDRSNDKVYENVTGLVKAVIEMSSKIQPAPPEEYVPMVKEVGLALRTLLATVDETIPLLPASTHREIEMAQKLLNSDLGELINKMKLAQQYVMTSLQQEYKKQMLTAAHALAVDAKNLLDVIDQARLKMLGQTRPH

With `C/C=C/CN(C(=O)C#Cc1ccccc1)[C@H](CO[Si](C)(C)C(C)(C)C)c1ccccc1` the composite z-score [1] was -1.73, the composite z-score [2] was -0.0136 and the composite z-score [3] was -0.1. The composite z-score [4] was -2.12, the composite z-score [5] was -1.52 and the composite z-score [6] was -1.25. It also gave a z-score [7] of 0.2, a composite z-score (Lefty1) of -0.977 and a composite z-score [8] of -1.7. For the same compound, the z-score [9] was -0.178 (inactive), the composite z-score [10] was -0.515 and the z-score [11] was -4.31 (inactive). For the same compound, the z-score [12] was 1.09 (inactive), the z-score [13] was 1.94 (inactive) and the z-score [14] was -0.757 (inactive). It also gave a composite z-score [15] of -1.06, a composite z-score [16] of -0.353 and a composite z-score (Torsin-1A (Homo sapiens) [17]) of -0.724. For the same compound, the composite z-score (Torsin-1A (Homo sapiens) [18]) was -0.841 and the composite z-score [19] was 0.248.
`CC(C)[Si](C#CCCCC#N)(O[C@H](c1ccccc1)c1cn([C@H](C)c2ccccc2)nn1)C(C)C` showed a composite z-score [1] of 0.67, a composite z-score [2] of 0.893 and a composite z-score [3] of -0.0546. For the same compound, the composite z-score [4] was 0.464, the composite z-score [5] was 0.661 and the composite z-score [6] was 0.286. It also gave a z-score [7] of 2.34, a composite z-score (Lefty1) of 0.739 and a composite z-score [8] of 0.0425. For the same compound, the z-score [9] was -0.863 (inactive), the composite z-score [10] was 0.0952 and the z-score [11] was -1.75 (inactive). The z-score [12] was -0.0514 (inactive), the z-score [13] was -0.23 (inactive) and the z-score [14] was 0.301 (inactive). It also gave a composite z-score [15] of 0.492, a composite z-score [16] of 0.0183 and a composite z-score (Torsin-1A (Homo sapiens) [17]) of 0.0529. The composite z-score (Torsin-1A (Homo sapiens) [18]) was 0.28 and the composite z-score [19] was 1.09.
`Cc1ccc(S(=O)(=O)N2[C@@H](c3ccccc3)C(C(=O)O)=CC[C@H]2c2ccc(C#N)cc2)cc1` gave a composite z-score [1] of 1.58, a composite z-score [2] of 1.31 and a composite z-score [3] of 0.447. The composite z-score [4] was 0.992, the composite z-score [5] was 0.0793 and the composite z-score [6] was -0.413. The z-score [7] was -1.38, the composite z-score (Lefty1) was -0.388 and the composite z-score [8] was 1.05. The z-score [9] was 0.654 (inactive), the composite z-score [10] was 0.111 and the z-score [11] was -0.478 (inactive). For the same compound, the z-score [12] was -0.236 (inactive), the z-score [13] was -0.275 (inactive) and the z-score [14] was -0.551 (inactive). It also gave a composite z-score [15] of 0.0546, a composite z-score [16] of -0.148 and a composite z-score (Torsin-1A (Homo sapiens) [17]) of 0.834. The composite z-score (Torsin-1A (Homo sapiens) [18]) was 2.1 and the composite z-score [19] was -0.133.
`C=CCC(OC(C)=O)[C@@H]1[C@@H](N(Cc2ccc(-c3ccccc3)cc2)C(=O)c2cccc3ccccc23)c2cc(OCCCO)ccc2N1C(=O)c1ccc2ccccc2c1` (stereo not given in full) gave a composite z-score [1] of -0.173, a composite z-score [2] of 0.216 and a composite z-score [3] of 0.529. The composite z-score [4] was 0.728, the composite z-score [5] was 0.424 and the composite z-score [6] was -0.198. It also gave a z-score [7] of 0.248, a composite z-score (Lefty1) of 0.243 and a composite z-score [8] of 0.104. The z-score [9] was 0.209 (inactive), the composite z-score [10] was 0.0959 and the z-score [11] was -1.61 (inactive). The z-score [12] was 0.41 (inactive), the z-score [13] was -0.155 (inactive) and the z-score [14] was 0.108 (inactive). For the same compound, the composite z-score [15] was 0.144, the composite z-score [16] was 0.0219 and the composite z-score (Torsin-1A (Homo sapiens) [17]) was -0.0928. The composite z-score (Torsin-1A (Homo sapiens) [18]) was 0.0249 and the composite z-score [19] was 0.156.
Compound `COc1ccc(NN2C(C(O)c3cc(C(F)(F)F)cc(C(F)(F)F)c3)C=CC3C(=O)N(C4CCCCC4)C(=O)C32)cc1` (stereo not given) has a composite z-score [1] of 0.764, a composite z-score [2] of 1.1 and a composite z-score [3] of 0.359. The composite z-score [4] was 0.895, the composite z-score [5] was 0.544 and the composite z-score [6] was -0.0047. The z-score [7] was -0.822, the composite z-score (Lefty1) was -0.364 and the composite z-score [8] was 1.2. For the same compound, the z-score [9] was 0.36 (inactive), the composite z-score [10] was 0.397 and the z-score [11] was -2.42 (inactive). The z-score [12] was -1.1 (inactive), the z-score [13] was -0.723 (inactive) and the z-score [14] was -0.504 (inactive). For the same compound, the composite z-score [15] was 0.837, the composite z-score [16] was 1.19 and the composite z-score (Torsin-1A (Homo sapiens) [17]) was 0.408. The composite z-score (Torsin-1A (Homo sapiens) [18]) was 1.19 and the composite z-score [19] was -0.0356.
With `CC1(C)OC[C@@]23C=C(Br)[C@@H](C[C@H]12)[C@@]1(CO1)C3=O` the composite z-score [1] was 0.424, the composite z-score [2] was 0.62 and the composite z-score [3] was 0.139. It also gave a composite z-score [4] of 0.149, a composite z-score [5] of 0.369 and a composite z-score [6] of 0.122. For the same compound, the z-score [7] was 0.582, the composite z-score (Lefty1) was 0.439 and the composite z-score [8] was 0.0477. The z-score [9] was -0.0228 (inactive), the composite z-score [10] was 0.0405 and the z-score [11] was 0.661 (inactive). The z-score [12] was 0.844 (inactive), the z-score [13] was 0.494 (inactive) and the z-score [14] was 0.925 (inactive). It also gave a composite z-score [15] of -0.0131, a composite z-score [16] of -0.0331 and a composite z-score (Torsin-1A (Homo sapiens) [17]) of 0.667. It also gave a composite z-score (Torsin-1A (Homo sapiens) [18]) of 0.483 and a composite z-score [19] of 0.474.
With `C=CCC(OC(C)=O)[C@@H]1[C@@H](N(Cc2ccc(-c3ccccc3)cc2)C(=O)c2ccc(-c3ccccc3)cc2)c2cc(OCCCO)ccc2N1C(=O)c1ccc2ccccc2n1` (stereo not given in full) the composite z-score [1] was -0.513, the composite z-score [2] was 0.907 and the composite z-score [3] was 0.879. For the same compound, the composite z-score [4] was -0.239, the composite z-score [5] was 0.548 and the composite z-score [6] was 0.051. For the same compound, the z-score [7] was 1.61, the composite z-score (Lefty1) was -0.101 and the composite z-score [8] was 0.152. For the same compound, the z-score [9] was -1.46 (inactive), the composite z-score [10] was -0.0949 and the z-score [11] was 0.115 (inactive). The z-score [12] was 0.196 (inactive), the z-score [13] was 0.992 (inactive) and the z-score [14] was 0.705 (inactive). It also gave a composite z-score [15] of 0.21, a composite z-score [16] of 0.333 and a composite z-score (Torsin-1A (Homo sapiens) [17]) of -0.178. It also gave a composite z-score (Torsin-1A (Homo sapiens) [18]) of 0.342 and a composite z-score [19] of 0.767.
`C=CCC(OC(C)=O)[C@@H]1[C@@H](N(Cc2ccc(-c3ccccc3)cc2)C(=O)c2ccc(C)cc2)c2cc(OCCCO)ccc2N1C(=O)c1ccc2ccccc2c1` (stereo not given in full) showed a composite z-score [1] of -0.722, a composite z-score [2] of 0.117 and a composite z-score [3] of -0.161. It also gave a composite z-score [4] of -0.283, a composite z-score [5] of 0.576 and a composite z-score [6] of -0.0502. It also gave a z-score [7] of 1.68, a composite z-score (Lefty1) of 0.297 and a composite z-score [8] of 0.008. For the same compound, the z-score [9] was -1.9 (inactive), the composite z-score [10] was 0.0548 and the z-score [11] was -0.715 (inactive). The z-score [12] was 0.137 (inactive), the z-score [13] was 1.97 (inactive) and the z-score [14] was 0.179 (inactive). It also gave a composite z-score [15] of 0.122, a composite z-score [16] of 0.108 and a composite z-score (Torsin-1A (Homo sapiens) [17]) of 0.222. It also gave a composite z-score (Torsin-1A (Homo sapiens) [18]) of -0.0531 and a composite z-score [19] of 0.587.
